HT1080 IDH1KD tx: toxicity to HT-1080 IDH1 knockdown cells (counter line); HT-1080 IDH1 knockdown viability, ATP luminescence, 48 h; Potency, µM (series often up to 46.1 µM), inactives show at the highest dose activity, negative = toxicity, actives largely listed as cytotoxic; 2% of 360,000 active; AID 686971;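 also: potency is read from the fitted curve at half-maximal effect; 0% = DMSO wells and -100% = cell-free medium wells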
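IDH1KD HT-1080 cells, 750/well, RPMI + 5% FBS; compound pinned after 2 h settling; 48 h, 37 °C; CellTiter-Glo luminescence; % activity normalised to DMSO and no-cell wells; curves fitted, classed by r2 and efficacy.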
DT40 TDP1 CPT: DT40-hTDP1 cell growth loss with CPT; chicken DT40 Tdp1-/-;hTDP1 cells + 20 nM CPT, ATP luminescence, 48 h; Potency, µM (highest dose often 46.2 µM), for the others: top-dose activity change, negative = growth inhibition, usual class: inhibitors; 12% of 420,000 active; also: potency is read from the fitted curve at half-maximal effect; nearly all actives have a fitted effect of over 55% in size
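Chicken DT40 Tdp1-/- cells stably complemented with human TDP1 were seeded at 400 cells/well in medium containing 20 nM camptothecin, exposed to pin-transferred compounds, and grown at 37 °C for at least 48 hr. Viability was read as ATP luminescence.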
12-LOX inh: ALOX12 (human) lipoxygenase inhibition. Potency, µM (titrated, usually from 108 µM), for the others: at the highest dose activity change, negative = inhibition, most hits filed as inhibitors. purified 12hLO, xylenol orange hydroperoxide absorbance. 1.1% of 580,000 active; also: potency is read from the fitted curve at half-maximal effect
Target sequence (P18054 whole entry, looked up): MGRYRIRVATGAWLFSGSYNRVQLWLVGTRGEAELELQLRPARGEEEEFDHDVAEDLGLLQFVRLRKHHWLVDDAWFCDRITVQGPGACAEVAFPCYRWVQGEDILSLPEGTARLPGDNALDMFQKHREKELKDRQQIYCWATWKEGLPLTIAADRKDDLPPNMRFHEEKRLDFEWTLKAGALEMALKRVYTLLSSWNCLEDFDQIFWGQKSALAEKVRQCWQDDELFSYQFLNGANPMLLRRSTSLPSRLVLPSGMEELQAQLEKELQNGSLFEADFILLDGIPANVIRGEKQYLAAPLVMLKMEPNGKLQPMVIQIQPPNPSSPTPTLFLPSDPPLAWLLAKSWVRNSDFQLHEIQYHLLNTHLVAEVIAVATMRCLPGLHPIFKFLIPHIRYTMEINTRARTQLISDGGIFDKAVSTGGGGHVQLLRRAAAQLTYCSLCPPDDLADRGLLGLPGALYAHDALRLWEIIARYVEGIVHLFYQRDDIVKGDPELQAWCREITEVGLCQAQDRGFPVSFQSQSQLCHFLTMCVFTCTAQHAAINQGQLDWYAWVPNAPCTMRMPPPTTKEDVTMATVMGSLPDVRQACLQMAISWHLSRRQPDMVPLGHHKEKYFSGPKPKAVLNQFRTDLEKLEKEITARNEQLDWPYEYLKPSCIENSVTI
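Purified human 12hLO at 150 nM in 25 mM Hepes, 0.01% Triton X-100, pH 7.0, preincubated 15 min at room temperature with compound. Reaction started with 40 uM arachidonic acid, 30 min at room temperature. Hydroperoxide measured by Fe-xylenol orange, 573/405 nm absorbance ratio.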
HT1080NT lethal: kills 2HG-producing HT-1080-NT fibrosarcoma cells | HT-1080-NT fibrosarcoma viability, CellTiter-Glo ATP luminescence, 48 h | Potency, µM (doses to about 46.1 µM), for inactives: at the highest dose activity, negative = less viability, hits mostly cytotoxic | 1.6% of 360,000 active | AID 686970;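 also: NT is the 2HG producing partner of a matched IDH1 knockdown line; potency is read from the fitted curve at half-maximal effect; 0% = DMSO-treated cells and -100% = media-only wells without cells; nearly all actives have a fitted effect of over 55% in size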
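HT-1080-NT fibrosarcoma cells (2HG-overproducing), 750 cells/well in RPMI with 5% FBS, dosed after 2 h and incubated 48 h at 37C. CellTiter-Glo luminescence normalized to DMSO and no-cell wells; concentration-response curves fitted and classed.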
DT40 TDP1 no CPT: qHTS for Inhibitors of human tyrosyl-DNA phosphodiesterase 1 (TDP1): qHTS in cells in absence of CPT | Potency, µM (series often up to 46.2 µM), inactives show at the highest dose activity change, negative = growth inhibition, usual class: inhibitors | 15% of 420,000 active | AID 686978, 2013 | DT40 Tdp1-/- hTDP1 cells, no CPT, ATP luminescence, 48 h; also: potency is read from the fitted curve at half-maximal effect; nearly all actives have a fitted effect of over 55% in size
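Seeded 400 DT40-hTDP1 cells/well (vehicle DMSO, no 20 nM CPT); pinned compounds; ≥48 hr at 37 °C; CellTiter-Glo luminescence as viability measure.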
IL1B secr inh: inflammasome signaling inhibition, IL-1 beta readout. THP-1 LPS/ATP IL-1B secretion, AlphaLISA, 16 h; stronger effect = lower value. activity change, % at 57.5 µM. 4.7% of 360,000 active. AID 743279; in the data active = activity change below about -50%; inconclusive = mostly about -30% to -49%
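THP-1 cells pretreated 1 hr with compounds (up to 57.5 uM final), then stimulated with LPS (250 ng/mL final) plus ATP (1.25 mM final); secreted IL-1B measured by AlphaLISA after 16 hr, decreased signal indicating inhibition.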
Starred values were filed as active, the others as inactive; i = inactive; u = inconclusive; x = not tested or not shown; [ ] = dose if it differs, or a comment. The entries come from a sample that favours hits as a whole. Unless noted, calls follow the shape of the dose curve; as a rule, active = well fitted curve in the direction sought with a large enough effect; inconclusive = small, poorly fitted or top-dose-only effect, or another doubt; inactive = no such curve, though single readings can be large; an effect the other way counts as inactive or inconclusive. Unless noted, % is scaled to controls: 0 for no effect and ±100 for the full control effect.

SMILES	HT1080 IDH1KD tx	DT40 TDP1 CPT	12-LOX inh	HT1080NT lethal	DT40 TDP1 no CPT	IL1B secr inh
CCOc1ccc(-c2csc3ncn(-c4ccc(OC)cc4)c(=O)c23)cc1	-21%	u	3%	-15%	16µM*	u
Cc1ccc(NC(=O)CN2CCN(C(=O)CCc3ncc(-c4ccccc4)o3)CC2)cc1	x	x	23%	x	x	x
CCC1CCC(N(C)C(=O)c2ccc(OC(F)F)cc2)CC1 (stereo not drawn)	x	x	-17%	x	x	x
FC(F)(F)c1cccc(-c2cncc(N3CCN(CCN4CCCC4)CC3)n2)c1	u	23µM*	-25%	u	16µM*	-26
CCc1nc2c(OCc3ccccc3C(=O)OC)cccn2c1N(C)C(=O)CC(C)C	1%	16µM*	u	9%	13µM*	10
O=C(c1ccccc1)c1ccc2n1CCC2C(=O)Nc1ccc(C(F)(F)F)cc1 (stereo not drawn)	x	x	-24%	x	x	x
COc1ccc(-c2nnc3ccc(Nc4ccc(F)cc4)nn23)cc1	x	x	-7%	x	x	x
CC(Sc1nnc(NC2CC2)s1)C(=O)Nc1ccc(N2CCOCC2)cc1 (stereo not drawn)	13%	3%	6%	0%	-20%	-10
COc1ccc(C(=O)NCCNc2nc3cc(C)cc(C)c3cc2C#N)cc1	u	u	0%	u	u	-19
CCCCCC(O)(c1ccc(OCC)cc1)C(CN1CCOCC1)c1ccccc1 (stereo not drawn)	16µM*	u	0%	u	16µM*	-85*
CCOCCCNS(=O)(=O)c1ccccc1	-20%	-5%	0%	0%[9.24 µM]	-18%	0
CCCCN1C(SCC(=O)Nc2cccc(C(C)=O)c2)=NS(=O)(=O)c2ccccc21	x	x	0%	x	x	x
CCS(=O)(=O)N1CCc2cc(C(=O)NCc3ccc(Cl)cc3)ccc21	x	u	-29%	x	16µM*	x
CCN(CC)c1nc2ccccc2nc1C(=O)Nc1ccc(F)c(Cl)c1	x	x	0%	x	x	x
Cc1cc(F)ccc1-c1cc(C(=O)NCc2ccccc2)[nH]n1	14%	26µM*	-4%	12%	u	-24
COc1ccc(N(CC(=O)N2CCN(Cc3ccccc3)CC2)S(C)(=O)=O)c(OC)c1	12%	u	-52%	10%	13µM*	0
CCOc1ccc(OCC)c(NC(=O)C2CCCN(S(=O)(=O)c3ccc(C)cc3)C2)c1 (stereo not drawn)	-5%	26µM*	u	4%	16µM*	18
Nc1c(NCCN2CCCCC2)c2ccccc2oc1=O	-1%	15µM*	i	-9%	16µM*	11
CN(Cc1cccc(F)c1)C(=O)CCNC(=O)Nc1ccccc1	x	x	2%	x	x	x
CC(=O)c1c(C)oc2c1C(=O)c1ccccc1C2=O	-5%	8.2µM*	-9%	-1%	7.3µM*	35
CCOC(=O)c1sc(Nc2ccc(C)cc2C)nc1C	-5%	u	u	-12%	16µM*	-17
CNc1ccc(OC(F)(F)Cl)cc1	x	x	-36%	x	x	x
CSc1ccc(/C=C/C(=O)Nc2ccccc2Cc2ccccc2)cc1	x	x	11%	x	x	x
CCCN1CCC(=O)N([C@H](CSc2ccc(Br)cc2)c2ccccc2)CC1	-1%	u	u	3%	16µM*	13
COc1cc(C)c(NC(=O)C(C)Oc2ccc(F)cc2)cc1OC (stereo not drawn)	x	x	-17%	x	x	x
Oc1ccc(N2CCN(c3nnnn3-c3ccccc3)CC2)cc1	-19%	u	u	-11%	21µM*	3

Screens from PubChem BioAssay.
